Inconclusive results are not listed. Calls of active or inactive are those of the source. How the source made its calls, unless noted: active means hit-call score of the fitted dose curve at least 0.9, where 1 is the maximum; inconclusive means response in the unintended direction; inactive means score below 0.9.
Key:
[1] = biological target: Cellular tumor antigen p53 (Homo sapiens) (UniProt P04637); test: TOX21_p53_BLA_p2_ratio: Tox21 HCT-116 p53 Agonism Beta-lactamase Assay, Ratio, Phase 2 (AID 2283592)
Procedure, shortened: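 First, HCT116 reporter cells settle for 5 h at 37C. Next, DMSO compound solutions are pinned in (217-fold dilution) and left 16 h. Finally, CCF4-AM substrate is loaded 2 h at room temperature and the 460/530 nm ratio read.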

[2] = biological target: Cellular tumor antigen p53 (Homo sapiens) (UniProt P04637); test: TOX21_p53_BLA_p3_ratio: Tox21 HCT-116 p53 Agonism Beta-lactamase Assay, Ratio, Phase 3 (AID 2283596)
Procedure, shortened: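 Cells were seeded at 4000/well, rested 5 h at 37C, then dosed with DMSO compound solutions (217-fold dilution) for 16 h. CCF4-AM substrate was loaded for 2 h at room temperature, and the 460/530 nm emission ratio was fitted for gain of signal versus DMSO.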

[3] = TOX21_p53_BLA_p4_viability: Viability Assessment in the Tox21 HCT-116 p53 Agonism Beta-lactamase Assay, Phase 4 (AID 2283597);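 further: hits lower the luminescence signal meaning cytotoxicity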
Procedure, shortened: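 4000 HCT116 cells per well; 5 h attachment; compounds from DMSO, 217-fold dilution; 16 h at 37C. Then CCF4-AM, 2 h RT, followed by CellTiter-Glo, 30 min RT, luminescence. Decrease = cytotoxicity.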

[4] = biological target: Cellular tumor antigen p53 (Homo sapiens) (UniProt P04637); test: TOX21_p53_BLA_p5_ratio: Tox21 HCT-116 p53 Agonism Beta-lactamase Assay, Ratio, Phase 5 (AID 2283599)
Procedure, shortened: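 HCT-116 p53-bla cells (4000/well) plated 5 h, dosed with compound (217-fold DMSO dilution) for 16 h at 37 C; CCF4-AM substrate 2 h at room temperature. Activity is the 460/530 nm emission ratio (405 nm excitation), fitted in gain-of-signal direction versus DMSO.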

[5] = biological target: Cellular tumor antigen p53 (Homo sapiens) (UniProt P04637); test: TOX21_p53_BLA_p4_ratio: Tox21 HCT-116 p53 Agonism Beta-lactamase Assay, Ratio, Phase 4 (AID 2283601)
Procedure, shortened: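 HCT-116 p53 beta-lactamase reporter cells (4000/well) preincubated 5 h, then compound (217-fold dilution of DMSO stock) for 16 h at 37C. CCF4-AM substrate added 2 h at room temperature; 460/530 nm emission ratio fitted upward versus DMSO.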

[6] = test system: Thyroperoxidase (TPO), gene 54314; test: CCTE_Simmons_AUR_rTPO: CCTE's Amplex UltraRed Assay for Thyroperoxidase (TPO) Inhibition, Simmons Lab (AID 2283662)
Procedure, shortened: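 Cell-free peroxidase activity assay using rat thyroid gland microsomes with excess H2O2 (300 uM) and 25 uM Amplex UltraRed. Compounds tested from 5 nM to 87.5 uM; fluorescence measured after 30 min at 37C, analysed relative to DMSO baseline.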

[7] = CCTE_Simmons_CellTiterGLO_HEK293T: Viability Assessment in CCTE's Assays for Thyroperoxidase (TPO) Inhibition, Simmons Lab (AID 2283665);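 further: cells exposed to compound for 24 h before readout; actives reduce ATP signal below DMSO vehicle meaning cytotoxicity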
Procedure, shortened: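 Luciferase-coupled ATP content after 24 h exposure gives viability; 8-point series from 5 nM to 87.5 uM final in 0.5% DMSO. Human HEK293T cells, 1% FBS medium, three biological replicates, dichlone positive control.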

[8] = CCTE_Shafer_MEA_dev_firing_rate_mean: CCTE's Neural Network Formation Assay for Mean Firing Rate, Shafer Lab (AID 2284031; active means hit-call score of the fitted dose curve at least 0.9, where 1 is the maximum; inactive means score below 0.9;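 further: curve fitted for loss of firing so AC50 reflects decreased mean firing rate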)
Procedure, shortened: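 Spike frequency (spikes/recording length, averaged over active electrodes) was recorded on days 5, 7, 9 and 12 and collapsed to AUC; rat cortical cultures received compound continuously over 12 days of network development.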

[9] = CCTE_Shafer_MEA_dev_per_burst_spike_percent: CCTE's Neural Network Formation Assay for Percent of Spikes in a Burst, Shafer Lab (AID 2284032; active means hit-call score of the fitted dose curve at least 0.9, where 1 is the maximum; inactive means score below 0.9;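 further: fitted as a decrease in burst spike percentage below DMSO baseline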)
Procedure, shortened: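 Value is trapezoidal AUC over recordings on days 5, 7, 9 and 12 of the well-mean fraction of spikes falling in single-electrode bursts; rat cortical cultures exposed continuously from plating, treatment renewed DIV 5 and 9, fitted downward against DMSO.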

[10] = CCTE_Shafer_MEA_dev_active_electrodes_number: CCTE's Neural Network Formation Assay for Number of Active Electrodes, Shafer Lab (AID 2284040);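 further: potency for loss of active electrodes versus DMSO so lower counts are hits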
Procedure, shortened: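 Counts electrodes per well firing at least 5 spikes/min, recorded on days 5, 7, 9 and 12 in rat cortical cultures dosed continuously from plating (treatment refreshed DIV 5, 9). Value is the area under the curve over recordings, fitted downward relative to DMSO.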

[11] = CCTE_Shafer_MEA_dev_bursting_electrodes_number: CCTE's Neural Network Formation Assay for Number of Bursting Electrodes, Shafer Lab (AID 2284043);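 further: potency is for loss of bursting electrodes relative to DMSO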
Procedure, shortened: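 Rat cortical primary neurons, 48-well MEA, 16 electrodes/well; dosing DIV 0–12, re-dosed with full media change DIV 5, 9. Recordings DIV 5/7/9/12, AxIS adaptive spike detector; bursting electrode = ≥1 burst/2 min. AUC across days; loss of signal vs DMSO.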

[12] = CCTE_Shafer_MEA_dev_per_burst_interspike_interval: CCTE's Neural Network Formation Assay for Burst Interspike Interval, Shafer Lab (AID 2284044; active means hit-call score of the fitted dose curve at least 0.9, where 1 is the maximum; inactive means score below 0.9;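 further: potency for a decrease of within-burst interspike interval below DMSO level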)
Procedure, shortened: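 Primary rat cortical neurons on 48-well MEA plates, exposed from day 0 through day 12, treatment renewed at DIV 5 and 9. Within-burst interspike interval recorded days 5, 7, 9, 12, well-averaged, summarised as AUC; negative fit versus DMSO.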

[13] = CCTE_Shafer_MEA_dev_burst_duration_mean: CCTE's Neural Network Formation Assay for Mean Burst Duration, Shafer Lab (AID 2284045; active means hit-call score of the fitted dose curve at least 0.9, where 1 is the maximum; inactive means score below 0.9;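 further: curve fitted for loss meaning shorter burst duration than DMSO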)
Procedure, shortened: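 Rat cortical cultures, 1.5 x 10^5 cells/well with laminin drop; continuous dosing days 0–12, media plus treatment refreshed DIV 5, 9. AxIS adaptive spike detection; mean single-electrode burst duration, AUC over four recordings, negative direction vs DMSO.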

[14] = CCTE_Shafer_MEA_dev_interburst_interval_mean: CCTE's Neural Network Formation Assay for Mean Interburst Interval, Shafer Lab (AID 2284046; active means hit-call score of the fitted dose curve at least 0.9, where 1 is the maximum; inactive means score below 0.9;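 further: well-mean interburst interval of bursting electrodes as AUC over four recording days; curve fitted for decrease in interburst interval relative to DMSO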)
Procedure, shortened: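 Developing rat cortical networks on 48-well MEAs receive compound from the day of plating. Burst intervals from each active electrode are averaged per well, and AUC over the recording days is fitted in the negative direction against DMSO.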

[15] = CCTE_Shafer_MEA_dev_inter_network_spike_interval_mean: CCTE's Neural Network Formation Assay for Mean Inter-network Spike Interval, Shafer Lab (AID 2284047; active means hit-call score of the fitted dose curve at least 0.9, where 1 is the maximum; inactive means score below 0.9;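 further: potency for a decrease in mean inter-network spike interval below DMSO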)
Procedure, shortened: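 Rat cortical cultures, 1.5 x 10^5 cells/well on 48-well MEA plates; continuous exposure days 0–12, medium and compound refreshed DIV 5, 9. Mean time between consecutive network-spike peaks; AUC across DIV 5/7/9/12; DMSO baseline, negative fitting direction.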

[16] = CCTE_Shafer_MEA_dev_network_spike_number: CCTE's Neural Network Formation Assay for Number of Network Spikes, Shafer Lab (AID 2284048; active means hit-call score of the fitted dose curve at least 0.9, where 1 is the maximum; inactive means score below 0.9;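 further: synchronized bursts across electrodes counted on days 5 7 9 12 and integrated as AUC; fit as a loss of signal meaning fewer network spikes than DMSO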)
Procedure, shortened: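 Rat cortical primary cultures on 48-well MEA (16 electrodes/well); continuous exposure DIV 0–12, full medium and treatment exchange DIV 5, 9. Readout: network spike count, AxIS adaptive detection, recordings DIV 5/7/9/12 collapsed to AUC; loss-of-signal fit, DMSO baseline.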

[17] = CCTE_Shafer_MEA_dev_network_spike_peak: CCTE's Neural Network Formation Assay for Mean Number of Electrodes in Network Spike, Shafer Lab (AID 2284049; active means hit-call score of the fitted dose curve at least 0.9, where 1 is the maximum; inactive means score below 0.9;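 further: fitted for loss of signal meaning fewer electrodes in network spikes than DMSO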)
Procedure, shortened: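 Network-spike peak electrode count from recordings on days 5, 7, 9 and 12 was combined as trapezoidal area under the curve. Rat cortical cultures were treated continuously from plating, with compound renewed at each feed (DIV 5, 9); fits versus DMSO.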

Measured: AC50

Cellular tumor antigen p53 (Homo sapiens), sequence (P04637 whole entry, looked up): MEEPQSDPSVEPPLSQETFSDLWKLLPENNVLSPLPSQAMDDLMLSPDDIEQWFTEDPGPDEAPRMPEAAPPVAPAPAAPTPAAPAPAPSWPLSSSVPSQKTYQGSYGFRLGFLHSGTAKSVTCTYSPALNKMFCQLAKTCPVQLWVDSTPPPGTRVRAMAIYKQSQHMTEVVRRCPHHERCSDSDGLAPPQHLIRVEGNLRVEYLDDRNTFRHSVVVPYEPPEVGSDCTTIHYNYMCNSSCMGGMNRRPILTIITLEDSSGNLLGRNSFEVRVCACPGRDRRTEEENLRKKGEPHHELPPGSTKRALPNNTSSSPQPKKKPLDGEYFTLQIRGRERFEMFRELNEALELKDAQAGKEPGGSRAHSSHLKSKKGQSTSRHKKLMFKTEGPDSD

[CH3][Hg][Cl]
active: [1] 44800 nM | [2] 1770 nM | [4] 2250 nM | [7] 4180 nM | [8] 177 nM | [9] 306 nM | [10] 360 nM | [11] 370 nM | [12] 322 nM | [13] 260 nM | [14] 340 nM | [15] 5.7 nM | [16] 86.7 nM | [17] 356 nM
inactive: [3] | [5] | [6]

Source: PubChem BioAssay (EPA / NIEHS)
